Here are results for five compounds from PubChem BioAssay.

A short description of assay [1]: rapamycin-like changes in RPL19A-GFP expression – cell-based, S. cerevisiae, multiplex flow cytometry, primary screen (AID 1862; in the data active means percent of DMSO control GFP below about 86%;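 further: lower values mimic rapamycin by blocking the RPL19A rise seen in DMSO cells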). Conditions: S. cerevisiae RPL19A-GFP strain, flow cytometry fluorescence, 3 h; at 10 µM; stronger effect = lower value. Background: Flow cytometry measures light scatter and fluorescence of single cells or particles in a stream.
Assay [2] is described as follows: TOR pathway GLN3 branch reporter MEP2-GFP changes – S. cerevisiae, multiplex flow cytometry, primary screen (AID 1867;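 active means GFP response, as percent of the DMSO control, above the screen-wide mean plus 3 SD, about 139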;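 further: median GFP channel fluorescence of barcode-gated MEP2-GFP cells measured by flow cytometry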). Conditions: S. cerevisiae MEP2-GFP strain, 3 h, at 10 µM, stronger effect = higher value, 100% means same as DMSO wells.
Assay [3] in a line: TOR pathway RTG branch CIT2 reporter changes – S. cerevisiae, GFP fusion, multiplex flow cytometry, primary screen (AID 1870;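 active means percent response above a set limit, the screen-wide mean plus 3 SD, cut at about 130% in these data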;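 further: barcoded CIT2-GFP strain pooled with four other GFP strains with rapamycin as positive control; median GFP fluorescence per well over plate mean of DMSO wells so 100% = DMSO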). As to conditions: S. cerevisiae CIT2-GFP expression, 3 h, at 10 µM, stronger effect = higher value.
A short description of assay [4]: TOR pathway LAP4-GFP level changes – S. cerevisiae, multiplex flow cytometry, primary screen (AID 1873;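 active means GFP signal, as percent of the solvent control, above the screen mean plus 3 SD, about 149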). As to conditions: S. cerevisiae LAP4-GFP expression, 3 h, at 10 µM, stronger effect = higher value.
Assay [5] can be described thus: yeast AGP1-GFP level changes, GLN3 branch – cell-based, multiplex flow cytometry, S. cerevisiae, primary screen (AID 1887;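 active means GFP signal above the screen-wide mean plus 3 SD, that is over about 124.5% of the solvent control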;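 further: AGP1-GFP fusion strain of S. cerevisiae within a five-strain barcoded multiplex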). As to conditions: 3 h, at 10 µM, stronger effect = higher value.
Assay [6] is described as follows: reduced mouse 2C T cell binding to pMHC/ICAM-1 vesicles – MLPCN validation set, flow cytometry, LFA-1/ICAM-1 modulator project, pilot screen (AID 2523;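 active means response below a set limit, under 55% cells CD8-positive and vesicle-bound, and CD8 cells' 90th-percentile brightness under 279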;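 on vesicle binding response: mean PE anti-B7-1 fluorescence of CD8+ cells relative to row control; 100% = QL9-loaded vesicles with DMSO vehicle in the same plate row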). Conditions: 2C mouse CD8+ T cells, at 7 µM, stronger effect = lower value; double positive events: measured here: CD8+/vesicle+ event percentage.
Assay [7] has as its target Integrin beta-1 (Homo sapiens) + Integrin alpha-4 (Homo sapiens) (UniProt P13612+P05556). Put plainly: alpha4beta1 integrin LIBS antibody binding reduction – U937 cells, HUTS-21 mAb, flow cytometry, validation set, VLA-4 allosteric modulator project, pilot screen (AID 2674;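 active means inhibition above 50%, about 3 SD of the validation set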;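 further: antibody binding induced by the VLA-4 ligand LDV present at three times its Kd; 0% = LDV ligand with antibody and no compound and 100% = antibody without LDV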). Conditions: HUTS-21 LIBS mAb binding, at 6.7 µM, stronger effect = higher value, binding induced by LDV ligand.

Assay [8] can be described thus: calorie-restriction mimetic ROS inhibitors, yeast – validation compound set, pilot screen (AID 2706;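 active means superoxide response below 65% of plate, a cut near 3 SD across the whole screen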;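 further: yeast exposed to compound for one week at 30 degrees C before staining; 100% = mean of all compound wells on the same plate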). As to conditions: S. cerevisiae aging, superoxide DHE fluorescence; at 10 µM; stronger effect = lower value.
Assay [9] concerns the target Beta-adrenergic receptor kinase 1 (Homo sapiens) (UniProt P25098). Put plainly: GRK2 binders displacing RNA aptamer, biochemical, validation, human GRK2, bead flow cytometry (AID 488806). As to conditions: bead-bound GRK2, FAM-aptamer displacement, at 10 µM, stronger effect = higher value.
Assay [10] has as its target Beta-2 adrenergic receptor (Homo sapiens) (UniProt P07550). Description: agonist-induced loss of surface beta2AR – cell-based, FAP fluorogen, flow cytometry, validation set, pilot screen (AID 504459;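 active means percent response above 42, roughly 3 SD of non-fluorescent test compounds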;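 further: agonist-driven loss of surface beta2AR via internalization measured by FAP dye flow cytometry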). As to conditions: Am2.2-beta2AR cells, at 10 µM, stronger effect = higher value.
In assay [11] the target is AP-2 complex subunit beta (Homo sapiens) (UniProt P63010). Description: beta-arrestin/AP2 interaction blockers – biochemical, validation set, GST-AP2 beads, flow cytometry, pilot screen (AID 504541;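 active means inhibition above 54%, about 3 SD of non-fluorescent compounds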;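 further: AP2 carries R879A mutation and is captured from E. coli lysate; bead-bound FITC arrestin peptide fluorescence measuring arrestin peptide binding to AP2; 0% = DMSO wells and 100% = excess unlabeled arrestin peptide control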). As to conditions: FITC arrestin peptide, at 10 µM, stronger effect = higher value, AP2 beta2 appendage fragment, R879A mutant.
AP-2 complex subunit beta (Homo sapiens), sequence (P63010 whole entry, looked up, the tested form may be a part, one chain of several): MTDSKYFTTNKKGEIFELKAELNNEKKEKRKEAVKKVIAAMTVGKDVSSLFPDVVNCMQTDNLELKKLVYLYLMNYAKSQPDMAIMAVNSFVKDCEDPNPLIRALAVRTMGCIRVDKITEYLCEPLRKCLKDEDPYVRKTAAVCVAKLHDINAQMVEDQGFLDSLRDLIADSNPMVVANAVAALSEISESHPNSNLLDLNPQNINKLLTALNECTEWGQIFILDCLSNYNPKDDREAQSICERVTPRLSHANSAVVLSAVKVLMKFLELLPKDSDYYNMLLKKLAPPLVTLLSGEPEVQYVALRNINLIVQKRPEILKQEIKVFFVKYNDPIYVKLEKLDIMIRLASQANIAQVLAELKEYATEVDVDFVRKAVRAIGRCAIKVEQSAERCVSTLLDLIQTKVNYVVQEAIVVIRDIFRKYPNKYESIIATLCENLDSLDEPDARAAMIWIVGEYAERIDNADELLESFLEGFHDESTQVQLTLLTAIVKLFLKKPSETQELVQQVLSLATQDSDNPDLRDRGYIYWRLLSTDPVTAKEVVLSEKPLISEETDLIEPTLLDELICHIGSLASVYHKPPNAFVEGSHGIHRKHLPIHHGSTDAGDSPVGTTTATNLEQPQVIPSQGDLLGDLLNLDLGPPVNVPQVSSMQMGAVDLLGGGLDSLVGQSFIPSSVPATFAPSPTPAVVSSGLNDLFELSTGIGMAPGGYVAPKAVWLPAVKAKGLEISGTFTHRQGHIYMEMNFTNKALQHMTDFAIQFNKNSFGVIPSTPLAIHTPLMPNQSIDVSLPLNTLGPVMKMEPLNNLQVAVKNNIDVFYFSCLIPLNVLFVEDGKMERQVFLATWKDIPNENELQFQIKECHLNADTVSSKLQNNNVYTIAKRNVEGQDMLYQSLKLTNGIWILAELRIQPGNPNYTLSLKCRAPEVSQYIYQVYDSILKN
Assay [12] can be described thus: cytosolic pH regulators acting via V-ATPase – S. cerevisiae, pHLuorin, HTS validation (AID 504600; in the data active means response above about 15%;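 further: plate controls were DMSO for no effect and reference compound for full effect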). Conditions: V-ATPase proton transport, at 10 µM, stronger effect = higher value.
In assay [13] the test system is anti-desmoglein-3 scFv antibody binding to human DSG3. Description: blockers of pathogenic pemphigus antibody–desmoglein-3 binding – biochemical, validation compound set, bead-based, flow cytometry, pilot screen (AID 588368;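 active means binding below the plate cutoff, the plate median minus 3 SD, with a reading above zero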;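 further: signal is the median channel fluorescence of bead-bound GFP antibody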). As to conditions: Protein G beads, DSG3-Fc, scFv-GFP binding, at 10 µM, stronger effect = lower value.
Assay [14] in a line: Nile Red efflux blockade in pump-expressing yeast – validation compound set, multiplex, phenotypic, pilot screen (AID 588506;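 active means efflux inhibition above 0.42, the validation set average plus 4 SD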;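 further: Nile Red retained in cells so higher fluorescence means more efflux inhibition; 0 = negative control wells and 1 = enniatin B 25 µM full block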). Conditions: S. cerevisiae pump-expressing triplex, Nile Red efflux flow cytometry; at 10 µM; stronger effect = higher value; the pumps come from Candida albicans.
The target of assay [15] is ATP-binding cassette sub-family B member 6 (Homo sapiens) (UniProt Q9NP58). Put plainly: blockers of ABCB6-driven porphyrin uptake – K562-ABCB6 cells, flow cytometry, validation set, pilot screen (AID 588550;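 active means inhibition above the screen-wide mean plus 3 SD, about 51%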;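 further: 0% = DMSO wells and 100% = benzethonium chloride 70 µM positive control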). Conditions: K562-ABCB6 porphyrin accumulation, 1 h, at 10 µM, stronger effect = higher value.
ATP-binding cassette sub-family B member 6 (Homo sapiens), sequence (Q9NP58 whole entry, looked up): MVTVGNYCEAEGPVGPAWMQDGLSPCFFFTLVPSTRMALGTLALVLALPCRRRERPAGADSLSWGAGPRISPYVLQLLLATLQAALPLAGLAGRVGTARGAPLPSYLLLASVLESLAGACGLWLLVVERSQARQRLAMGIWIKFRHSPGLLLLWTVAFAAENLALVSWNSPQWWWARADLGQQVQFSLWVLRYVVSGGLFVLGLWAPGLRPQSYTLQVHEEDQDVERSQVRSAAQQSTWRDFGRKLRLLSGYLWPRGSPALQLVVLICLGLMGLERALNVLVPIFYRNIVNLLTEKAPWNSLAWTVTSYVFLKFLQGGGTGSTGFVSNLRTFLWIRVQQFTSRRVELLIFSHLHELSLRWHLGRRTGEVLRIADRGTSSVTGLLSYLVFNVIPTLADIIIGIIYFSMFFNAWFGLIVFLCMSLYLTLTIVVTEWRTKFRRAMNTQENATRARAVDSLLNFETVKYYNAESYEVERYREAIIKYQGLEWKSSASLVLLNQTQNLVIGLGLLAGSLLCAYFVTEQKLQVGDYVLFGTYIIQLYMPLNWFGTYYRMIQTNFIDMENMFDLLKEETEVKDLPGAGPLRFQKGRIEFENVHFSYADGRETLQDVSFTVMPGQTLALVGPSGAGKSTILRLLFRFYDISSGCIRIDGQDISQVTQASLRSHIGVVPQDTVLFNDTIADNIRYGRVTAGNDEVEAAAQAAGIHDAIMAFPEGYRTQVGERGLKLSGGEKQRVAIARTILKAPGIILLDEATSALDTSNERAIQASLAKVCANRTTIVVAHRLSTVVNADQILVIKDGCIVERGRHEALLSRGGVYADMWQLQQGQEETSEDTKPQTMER
Assay [16] in a line: AML differentiation inducers, ER-HoxA9 marrow cells – cell-based, GFP/MAC1 double positive, flow cytometry, validation set, primary screen (AID 588685;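 active means differentiation response of at least 50%, scaled between solvent and reference control, from cells with both markers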;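 further: compound exposure lasts four days before antibody staining and flow analysis; 0% = DMSO wells and 100% = 5 µM fulvestrant positive control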). As to conditions: stronger effect = higher value, normalized: vehicle 0, fulvestrant 100.

Structures are written as SMILES. Inconclusive results are not listed. Active and inactive are the calls of the source.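 How the source made its calls, unless noted: active means aptamer binding inhibition above 30%, about 3 SD of noise from non-fluorescent compounds; inactive means inhibition at or below 30%.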

Beta-adrenergic receptor kinase 1 (Homo sapiens), sequence (P25098 whole entry, looked up): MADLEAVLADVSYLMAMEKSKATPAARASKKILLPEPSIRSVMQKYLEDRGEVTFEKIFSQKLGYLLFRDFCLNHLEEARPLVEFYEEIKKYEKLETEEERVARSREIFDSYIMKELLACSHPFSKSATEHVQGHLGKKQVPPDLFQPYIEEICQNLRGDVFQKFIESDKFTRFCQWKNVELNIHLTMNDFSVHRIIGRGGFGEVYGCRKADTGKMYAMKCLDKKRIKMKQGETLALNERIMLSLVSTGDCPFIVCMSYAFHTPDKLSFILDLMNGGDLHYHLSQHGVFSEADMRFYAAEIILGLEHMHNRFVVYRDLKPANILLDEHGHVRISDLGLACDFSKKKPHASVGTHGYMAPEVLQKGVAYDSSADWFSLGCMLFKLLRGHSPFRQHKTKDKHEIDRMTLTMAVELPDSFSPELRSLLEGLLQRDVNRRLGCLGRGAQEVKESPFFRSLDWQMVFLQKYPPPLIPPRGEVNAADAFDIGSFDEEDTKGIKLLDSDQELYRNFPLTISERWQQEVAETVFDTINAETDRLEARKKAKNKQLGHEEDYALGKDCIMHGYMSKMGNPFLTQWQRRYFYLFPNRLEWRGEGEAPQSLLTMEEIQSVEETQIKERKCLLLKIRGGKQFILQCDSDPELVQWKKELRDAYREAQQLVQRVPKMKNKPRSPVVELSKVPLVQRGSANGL
Integrin beta-1 (Homo sapiens) + Integrin alpha-4 (Homo sapiens), sequence (P05556 whole entry, looked up): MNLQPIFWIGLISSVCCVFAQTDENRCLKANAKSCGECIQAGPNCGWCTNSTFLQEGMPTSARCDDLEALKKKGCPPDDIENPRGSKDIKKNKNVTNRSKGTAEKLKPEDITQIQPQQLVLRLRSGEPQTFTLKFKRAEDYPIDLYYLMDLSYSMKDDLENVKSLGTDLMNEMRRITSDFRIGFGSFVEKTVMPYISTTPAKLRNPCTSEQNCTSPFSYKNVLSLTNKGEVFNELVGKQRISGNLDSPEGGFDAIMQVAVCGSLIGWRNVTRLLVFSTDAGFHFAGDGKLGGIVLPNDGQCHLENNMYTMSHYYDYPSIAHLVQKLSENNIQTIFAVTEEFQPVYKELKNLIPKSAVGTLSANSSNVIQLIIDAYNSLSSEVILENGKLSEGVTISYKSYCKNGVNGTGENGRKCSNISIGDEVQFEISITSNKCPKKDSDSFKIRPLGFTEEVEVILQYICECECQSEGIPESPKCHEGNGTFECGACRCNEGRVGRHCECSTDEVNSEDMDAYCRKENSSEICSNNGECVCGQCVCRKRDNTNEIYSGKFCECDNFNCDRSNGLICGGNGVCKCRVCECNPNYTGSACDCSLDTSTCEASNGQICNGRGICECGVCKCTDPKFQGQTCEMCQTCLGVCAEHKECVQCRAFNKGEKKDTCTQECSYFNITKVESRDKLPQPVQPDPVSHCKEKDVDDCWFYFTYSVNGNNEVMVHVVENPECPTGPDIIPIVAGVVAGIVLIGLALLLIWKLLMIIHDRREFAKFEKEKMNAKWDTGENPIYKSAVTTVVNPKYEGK
Integrin beta-1 (Homo sapiens) + Integrin alpha-4 (Homo sapiens), sequence (P13612 whole entry, looked up): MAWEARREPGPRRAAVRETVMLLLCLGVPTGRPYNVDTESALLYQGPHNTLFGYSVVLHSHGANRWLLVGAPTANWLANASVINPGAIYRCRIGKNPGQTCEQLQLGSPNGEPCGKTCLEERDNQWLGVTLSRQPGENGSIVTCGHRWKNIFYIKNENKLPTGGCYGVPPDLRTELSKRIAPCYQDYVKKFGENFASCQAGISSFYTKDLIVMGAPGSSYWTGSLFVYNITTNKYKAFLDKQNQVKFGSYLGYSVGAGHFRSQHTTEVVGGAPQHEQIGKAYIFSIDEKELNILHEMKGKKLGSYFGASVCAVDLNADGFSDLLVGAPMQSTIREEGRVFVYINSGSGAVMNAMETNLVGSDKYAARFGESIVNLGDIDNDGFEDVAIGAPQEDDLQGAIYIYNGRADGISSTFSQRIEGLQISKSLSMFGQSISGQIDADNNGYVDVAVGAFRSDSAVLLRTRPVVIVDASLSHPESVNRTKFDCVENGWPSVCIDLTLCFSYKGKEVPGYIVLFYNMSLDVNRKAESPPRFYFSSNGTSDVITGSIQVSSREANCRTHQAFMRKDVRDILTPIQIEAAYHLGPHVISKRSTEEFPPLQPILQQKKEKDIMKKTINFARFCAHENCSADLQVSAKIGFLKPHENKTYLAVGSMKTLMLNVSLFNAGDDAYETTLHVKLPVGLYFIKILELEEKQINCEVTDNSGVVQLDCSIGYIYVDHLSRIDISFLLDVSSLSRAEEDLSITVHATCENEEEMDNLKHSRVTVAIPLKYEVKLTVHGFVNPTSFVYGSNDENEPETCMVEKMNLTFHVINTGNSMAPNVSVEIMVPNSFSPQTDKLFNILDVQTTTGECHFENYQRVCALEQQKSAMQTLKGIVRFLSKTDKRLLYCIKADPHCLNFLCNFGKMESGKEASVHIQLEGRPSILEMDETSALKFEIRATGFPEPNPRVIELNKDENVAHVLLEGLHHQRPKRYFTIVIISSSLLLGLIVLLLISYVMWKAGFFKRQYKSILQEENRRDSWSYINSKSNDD
Beta-2 adrenergic receptor (Homo sapiens), sequence (P07550 whole entry, looked up): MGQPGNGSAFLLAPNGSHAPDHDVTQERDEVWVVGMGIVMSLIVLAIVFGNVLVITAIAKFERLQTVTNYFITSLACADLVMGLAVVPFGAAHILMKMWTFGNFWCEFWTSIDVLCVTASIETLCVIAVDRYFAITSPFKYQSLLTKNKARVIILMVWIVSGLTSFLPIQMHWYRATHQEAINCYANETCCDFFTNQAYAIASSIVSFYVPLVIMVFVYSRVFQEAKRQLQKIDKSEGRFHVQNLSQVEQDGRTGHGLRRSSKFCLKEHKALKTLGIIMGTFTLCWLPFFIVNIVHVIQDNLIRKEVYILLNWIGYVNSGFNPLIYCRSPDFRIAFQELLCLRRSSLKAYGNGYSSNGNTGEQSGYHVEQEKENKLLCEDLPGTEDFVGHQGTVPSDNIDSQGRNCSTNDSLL

As to `Cc1ccc(CN2CCN(CCCc3ccccc3)CC2CCO)cc1` (stereo not given), in assay [1], the percent of DMSO control GFP is 103% (inactive). Moreover, the values for the GFP response vs DMSO in assay [2] and in [4] were 104% (inactive) and 97.3% (inactive), respectively. Moreover, the percent response of DMSO control in assay [3] is 106% (inactive). Moreover, the GFP response, % of DMSO in [5] is 104% (inactive). In assay [6], this compound came in with a double positive events of 62.7%. For the same compound, in assay [6], the vesicle binding response was 219% (inactive). For the same compound, the inhibition (in general, the relative decrease from the control value, in per cent) was 7.85% (inactive) in [7], 30.3% (inactive) in [11] and -8% (inactive) in assay [15]. Moreover, in [8], the superoxide response (% of plate) is 106% (inactive). Also, the aptamer binding inhibition in [9] was 1% (inactive). The response in assay [10] was 9.66% (inactive); in [12], -5.49% (inactive). Also, in [13], the binding (% of control) is 102% (inactive). The efflux inhibition (fraction of control) in assay [14] is -0.01 (inactive). Moreover, in assay [16], the differentiation response is 10% (inactive).
Consider `CC1(c2ccccc2)CC(C)(C)N2C(=O)C(=O)c3cccc1c32` (stereo not given), for which the percent of DMSO control GFP in assay [1] is 108% (inactive). Also, the GFP response vs DMSO is 97.4% (inactive) in assay [2] and 81.1% (inactive) in assay [4]. Moreover, in assay [3], the percent response of DMSO control is 99.6% (inactive). Further, in assay [5], the GFP response, % of DMSO was 95.7% (inactive). In [6], this compound yielded a double positive events of 60.1%. In addition, in assay [6], the vesicle binding response was 148% (inactive). Also, the inhibition in assay [7] was -7.25% (inactive); in assay [11], 0.89% (inactive); in assay [15], 5% (inactive). Also, the superoxide response (% of plate) in assay [8] is 109% (inactive). Also, the aptamer binding inhibition in assay [9] is 4% (inactive). Also, the response in assay [10] was 20.4% (inactive); in assay [12], 3.44% (inactive). For the same compound, the binding (% of control) in [13] is 98.7% (inactive). In addition, the efflux inhibition (fraction of control) in assay [14] was 0.15 (inactive). In [16], the differentiation response was 0.8% (inactive).
As to `Nc1nc(Cl)nc2c1ncn2[C@H]1C[C@H](O)[C@@H](CO)O1`, the percent of DMSO control GFP in assay [1] was 99.2% (inactive). The GFP response vs DMSO in assay [2] is 102% (inactive); in [4] it was 104% (inactive). In addition, the percent response of DMSO control in [3] was 106% (inactive). For the same compound, in [5], the GFP response, % of DMSO was 114% (inactive). Moreover, in assay [6], the double positive events was found to be 63.3%. Besides, the vesicle binding response in [6] is 225% (inactive). In addition, the inhibition was 0.59% (inactive) in assay [7], 27.9% (inactive) in [11] and -1% (inactive) in [15]. Also, the superoxide response (% of plate) in assay [8] was 86.7% (inactive). The aptamer binding inhibition in [9] was 7% (inactive). Besides, the response was -24.5% (inactive) in assay [10] and 2.75% (inactive) in assay [12]. Moreover, in [13], the binding (% of control) is 103% (inactive). Also, the efflux inhibition (fraction of control) in assay [14] was 0 (inactive). Besides, the differentiation response in [16] was -9.91% (inactive).
Regarding `COc1ccc(Cc2noc(CN(C)CCN3CCc4ccccc4C3)n2)cc1OC`, the percent of DMSO control GFP in [1] is 103% (inactive). The GFP response vs DMSO in assay [2] is 105% (inactive); in assay [4], 91.4% (inactive). The percent response of DMSO control in assay [3] is 109% (inactive). For the same compound, the GFP response, % of DMSO in assay [5] was 103% (inactive). For the same compound, in assay [6], the double positive events turned out to be 65.2%. The vesicle binding response in assay [6] is 232% (inactive). Also, the inhibition in assay [7] was -8.75% (inactive); in assay [11] it was -8.41% (inactive); in assay [15], -12% (inactive). Moreover, the superoxide response (% of plate) in assay [8] is 95% (inactive). Also, in assay [9], the aptamer binding inhibition is 6% (inactive). The figures for the response in [10] and in assay [12] were -6.59% (inactive) and 0.56% (inactive), respectively. For the same compound, in assay [13], the binding (% of control) was 104% (inactive). For the same compound, in assay [14], the efflux inhibition (fraction of control) was -0.1 (inactive). Besides, in assay [16], the differentiation response was 5.13% (inactive).
Take `O=C(CN1C(=O)c2ccccc2C1=O)Nc1cccc([N+](=O)[O-])c1`: in assay [1], the percent of DMSO control GFP was 103% (inactive). The GFP response vs DMSO in assay [2] was 98.7% (inactive); in assay [4], 100% (inactive). Further, the percent response of DMSO control in assay [3] is 109% (inactive). Moreover, the GFP response, % of DMSO in assay [5] was 106% (inactive). The compound also displayed a double positive events in assay [6] of 61.2%. For the same compound, the vesicle binding response in assay [6] is 130% (inactive). The inhibition in [7] is -18.5% (inactive); in [11] it was 35% (inactive); in [15], 7% (inactive). For the same compound, the superoxide response (% of plate) in assay [8] was 94.2% (inactive). The aptamer binding inhibition in assay [9] was -3% (inactive). For the same compound, the response in assay [10] is -3.16% (inactive); in assay [12], -0.16% (inactive). In addition, the binding (% of control) in assay [13] was 101% (inactive). For the same compound, the efflux inhibition (fraction of control) in assay [14] was 0.005 (inactive). For the same compound, the differentiation response in assay [16] was -10.4% (inactive).
